Results published in PubChem BioAssay (EPA / NIEHS).
Calls of active or inactive are those of the source. Rule for the calls: active = hit-call score of the fitted dose curve at least 0.9, where 1 is the maximum; inactive = score below 0.9.

These compounds were tested on Bcl-2 (BAD) gene, BAD (gene 572) (assay: LTEA_HepaRG_BAD: Life Technologies and Expression Analysis (LTEA) Assay for Bcl-2 (BAD) gene using HepaRG (AID 2283469)). Conditions: mRNA level, 48 h; actives raise or lower the signal.
Method: LTEA_HepaRG is a cell based, multiplexed-readout assay that uses HepaRG, a human liver cell line, with measurements taken at 48 hours after chemical dosing on a 96-well plate.LTEA_HepaRG_BAD is one of 102 assay component(s) measured in the LTEA HepaRG cell culture assay. It is a marker of Cell proliferation, survival, death.Data from the assay component LTEA_HepaRG_BAD was analyzed into 1 endpoint. This assay endpoint, LTEA_HepaRG_BAD, was analyzed with bidirectional fitting relative to DMSO as the negative control and baseline of activity. Using a type of inducible reporter, measures of mRNA induction for gain or loss-of-signal activity can be used to understand regulation of transcription factor activity. To generalize the intended target to other relatable targets, this assay endpoint is annotated to the cell cycle intended target family, where the subfamily is Cell proliferation, survival, death.
A total of 1060 chemcials from the ToxCast library were tested in eight-point concentration-response experiments. Cell culture and cytotoxicity assays were conducted at Thermo Fisher Scientific's Custom Services facility (Madison, WI). A single lot of human HepaRG cells (Thermo Fisher Scientific, Frederick, MD) was used for the cell culture experiments. 96-well format collagen type I coated plates of human HepaRG cells were prepared using established methods. Briefly, cryopreserved HepaRG cells were thawed, plated at a density of approximately 100,000 cells/well in HepaRG Thaw, Plate, and General Purpose media (HPRG770, Thermo Fisher Scientific), and incubated for 48 hours. 0.5% DMSO was selected as vehicle control to balance the requisite need of DMSO in HepaRG cultures to maintain differentiation (for example, baseline metabolism, proportions of hepatocytes vs. cholangiocytes), while enabling further hepatic receptor pathway activation (for example, PXR and CAR) in response to chemical exposure. 48 hours after plating, the culture medium was replaced with HepaRG Serum-Free Incudtion Media. Cells were exposed to each test chemical in duplicate and maintained in CO2 incubators for another 48 hours. Chemical plates were thawed to room temperature and 200x concentrations of treatment groups were prepared. 8-point conentration-reponse curves were made with the highest exposure at 100 uM, followed by half-log dilutions, all in 0.5% DMSO. Each test plate contained variouse controls, induction positive controls (1mM phenobarbital), cytotoxicity positive controls ([…] aflatoxin B1), vehicle controls (0.5% DMSO), and total lysis controls (0.5% DMSO). Cell morphology images were taken using an Essen IncuCyte FLR automated microscope, with six 96-well plates imaged in about 24 minutes. Images were captured and exported and JPEG files. Spent culture media was transfered to black-well plates for the LDH assay, and remaining media was sorted at -80 C for later use. Cells were treated with RLT buffer and frozen until shipped for gene expression analysis. Total RNA was isolated from the cell suspension in 75 uL of Buffer RLT (Qiagen, Germantown, MD 20874) by Quintiles/Expression Analysis (Durham, NC) using a custom isolation procedure. Total RNA from each plate well was transferred to a preamplification plate. Fluidigm's 96.96 Dynamic ArrayTM (Fluidigm, Amsterdam, the Netherlands) technology was used for gene expression analyses by quantitative reverse transcription polymerase chain reaction (qRT-PCR, performed by Quintiles/Expression Analysis, Durham, NC)89. Standard TaqManTM Assays (Applied Biosystems/ThermoFisher Scientific, Foster City, CA) were used to assess the expression of 93 genes selected based on their selectivity and sensitivity to important hepatic receptors known to be modulated by environmental chemicals; importance in human hepatocyte functionality; and hepatotoxicity. […]

Structure (SMILES)	outcome	AC50
CC(C)=CCCC(C)CCO (stereo not given)	inactive	
Cn1c(=O)cc(Oc2ccc(F)cc2F)c2cnc(NCC(C)(C)O)nc21	inactive	
NC(=O)NO	inactive	
Nc1ccc(Nc2ccccc2)cc1		11.9 µM (active)
C1N2CN3CN1CN(C2)C3	inactive	
O=P(OC(CCl)CCl)(OC(CCl)CCl)OC(CCl)CCl	inactive	
Nc1nc2ncc(CNc3ccc(C(=O)N[C@@H](CCC(=O)O)C(=O)O)cc3)nc2c(=O)[nH]1	inactive	
CC/C(=C\C(=N/O)C(N)=O)C(C)[N+](=O)[O-] (stereo not given)	inactive	
COCCOCCOCCOC	inactive	
C=CCCCCCCCCC(=O)O	inactive	
CCCCCCCCCCCCCCCO	inactive	
CCOCCO	inactive	
C1=CCCC=CCCC=CCC1	inactive	
CC(C)CCO	inactive	
Nc1cccc(N)c1	inactive	
CCC(C)(C)C(=O)O[C@H]1C[C@@H](C)C=C2C=C[C@H](C)[C@H](CC[C@@H]3C[C@@H](O)CC(=O)O3)[C@H]21	inactive	
CC1=CC(=O)CC(C)(C)C1	inactive	
CCCCCCCCO	inactive	
CC(O)CN(CCN(CC(C)O)CC(C)O)CC(C)O (stereo not given)		12.2 µM (active)
O=C(CCCCCCCCc1cccnc1)N1CCC(C=C(c2ccccc2)c2ccccc2)CC1	inactive	

Structure (SMILES)	outcome	AC50
CCNc1ccccc1	inactive	
CCCN(C1CCN(C(=O)C2CCNCC2)CC1)[C@@H]1CCc2ccc(OC)cc2C1	inactive	
CC[C@H]1CC[C@H](NCc2cc3c(cc2OC)[C@H]2C[C@H]2C(=O)N3C)[C@H](c2ccccc2)N1	inactive	
O=C(O)CCN(C1(C(=O)NO)CCCC1)S(=O)(=O)c1ccc(Oc2ccc(F)cc2)cc1	inactive	
On1ccccc1=S	inactive	
O=c1n(CC2CO2)c(=O)n(CC2CO2)c(=O)n1CC1CO1 (stereo not given)	inactive	
CCCCCCc1ccc(O)cc1O	inactive	
O=C(O)c1cc(N=Nc2ccc(S(=O)(=O)Nc3ccccn3)cc2)ccc1O	inactive	
Cc1c(-c2cccnc2)c2ccccc2n1CCCCC(=O)O	inactive	
COc1ccc(/C=C/S(=O)(=O)NC(=O)c2ccc(C)cc2Cl)cc1	inactive	
CCOCCOCCOCCO	inactive	
CCOC(=O)COc1ccc2c(c1)CC(NCC(O)c1cccc(Cl)c1)CC2 (stereo not given)	inactive	
CCN(C(=O)c1cc(C)cc(OC[C@H](C)Nc2ccncc2)c1)C(C)C	inactive	
O=C1CCC(N2C(=O)c3ccccc3C2=O)C(=O)N1 (stereo not given)	inactive	
CC(C)=CCC/C(C)=C/CO	inactive	
CC(C)CCCCCCCOC(=O)CCCCC(=O)OCCCCCCCC(C)C	inactive	
COc1ccc(-n2nc(C(F)F)cc2-c2ccc(S(C)=O)cc2)cc1 (stereo not given)	inactive	
CC(=O)OCCC(C)C	inactive	
Cn1c(=O)c2c(ncn2C)n(C)c1=O	inactive	
C=CC(=C)CCC=C(C)C	inactive	
